Assay [1] can be described thus: NCI Yeast Anticancer Drug Screen. Data for the rad50 strain (AID 155).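 Further: 0% = growth of vehicle-only cultures of the same strain.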 Conditions: S. cerevisiae rad50 strain growth inhibition; at 50.0 µM; active compounds read high. Put shortly: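 A DNA repair-deficient yeast mutant serves as the test organism; compound-induced growth inhibition is calculated against vehicle-treated cells.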
The nature of assay [2]: NCI Yeast Anticancer Drug Screen. Data for the mec2-1 strain (AID 157). The conditions noted are these: S. cerevisiae mec2-1 strain, at 50.0 µM, active compounds read high. Put shortly: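 Mutant yeast (mec2-1) grown with compound; growth inhibition relative to vehicle control reported.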
The nature of assay [3]: NCI Yeast Anticancer Drug Screen. Data for the sgs1 mgt1 strain (AID 161).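 Further: 0% = growth of cultures given vehicle only.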 Conditions: S. cerevisiae sgs1 mgt1 strain, at 50.0 µM, active compounds read high. Put shortly:
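Compounds are added to genetically altered yeast, and growth is compared with cultures given vehicle alone to give percent inhibition.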

Assay [4] is described as follows: NCI Yeast Anticancer Drug Screen. Data for the cln2 rad14 strain (AID 165).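 Further: 0% = growth equal to vehicle treated cultures.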 The conditions noted are these: S. cerevisiae cln2 rad14 strain, at 50.0 µM, active compounds read high. In a few lines: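 Readout is yeast growth inhibition versus vehicle-treated controls, using a strain with cln2 and rad14 alterations exposed to compound.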
The nature of assay [5]: NCI Yeast Anticancer Drug Screen. Data for the bub3 strain (AID 167). The conditions noted are these: S. cerevisiae bub3 mutant strain, at 50.0 µM, active compounds read high. Put shortly:
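Inhibition values come from growth of compound-treated mutant yeast normalised to vehicle-treated controls.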

A short description of assay [6]: NCI Yeast Anticancer Drug Screen. Data for the mlh1 rad18 strain (AID 175). The conditions noted are these: S. cerevisiae mlh1 rad18 strain growth inhibition; at 50.0 µM; active compounds read high. Put shortly:
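Genetically defined yeast (DNA repair-deficient) exposed to compounds; growth inhibition determined relative to vehicle.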

This is part of a sample that, as a whole, favours compounds with a hit. Of some 79,000 tested, about 15% had one in any assay. Values without a mark were called inactive. Calls of active or inactive are those of the source. No stated cut-off is given here; in the data, active means growth inhibition above about 70%; inactive means the rest.

For the molecule `COC(=O)C(O)C(O)C(O)C(O)C(=O)OC` (stereo not given), the growth inhibition in assay [1] was 2.2%; in assay [2], 17.4%; in assay [3], 10.8%; in assay [4] it was -5.65%; in assay [5], 11.2%; in assay [6] it was 13.3%.

Turning to `CC(C(=O)c1ccccc1)N(C)c1ccccc1` (stereo not given), the growth inhibition in assay [1] is 12.7%; in assay [2] it was -5.35%; in assay [3], -3.1%; in assay [4], -36.8%; in assay [5], -26%; in assay [6], -1.65%.

For the molecule `O=C(O)Cc1cccc2nnnn12`, the growth inhibition was 14.2% in assay [1]; -17.8% in assay [2]; -7.5% in assay [3]; 15.1% in assay [4]; -4.75% in assay [5]; 23.9% in assay [6].

On to `COC(=O)C1C(O)C(C)C(O)C(C)(O)C=C(C)C2=C3C(=C(C)C(=O)c4c(O)c(c(C)c(OC(C)=O)c43)NC(=O)C(C)=C/C=C\C(C)(O)C(O)C(C)C1O)OCO2` (stereo not given), for which the growth inhibition was 14.3% in assay [1]; 1.65% in assay [2]; 0.85% in assay [3]; -1.55% in assay [4]; 3.85% in assay [5]; 6.25% in assay [6].

Turning to `CCCCCCCCSC#N`, the growth inhibition in assay [1] was 7.95%; in assay [2] it was -11%; in assay [3], -3.6%; in assay [4] it was 23.9%; in assay [5], 2%; in assay [6] it was -1.4%.

Take `COc1cc(OC)cc(N(C)Cc2cnc3nc(N)nc(N)c3c2C)c1`: the growth inhibition in assay [1] was 0.75%; in assay [2], 11.7%; in assay [3], 15.6%; in assay [4] it was 11.3%; in assay [5], 12.3%; in assay [6], -3.45%.

In the case of `CC(=O)OCCn1c(=O)sc2ccccc21`, the growth inhibition in assay [1] was 3.1%; in assay [2], 13.8%; in assay [3] it was 3.2%; in assay [4], -8.35%; in assay [5], -10.7%; in assay [6], -1.4%.

Take `CC(=N/Nc1ccc([N+](=O)[O-])cc1[N+](=O)[O-])/C(C)=C/C1C=CCCC1(C)C` (stereo not given): the growth inhibition is 21.2% in assay [1]; -2.75% in assay [2]; 8.5% in assay [3]; 3% in assay [4]; 16.1% in assay [5]; 6.65% in assay [6].

As to `CC1(C)C2CC3C(=CCC4C(=O)C5CC=C6C(CC7CC6C7(C)C)C5C(=O)C43)C1C2` (stereo not given), the growth inhibition in assay [1] is 23.6%; in assay [2], -6.1%; in assay [3] it was 14%; in assay [4] it was -20%; in assay [5], -5.2%; in assay [6], -1.65%.

For the molecule `O=C(O)/C=C(/CC(=O)O)c1ccc(O)cc1`, the growth inhibition in assay [1] was -14.9%; in assay [2], -21.7%; in assay [3], -9.9%; in assay [4] it was -4.55%; in assay [5] it was -18.6%; in assay [6], -14.3%.

Consider `CCC(CCc1ccc(OC)c(OC)c1)C(=O)O` (stereo not given), for which the growth inhibition is 1.8% in assay [1]; 12.2% in assay [2]; 14.2% in assay [3]; -9.85% in assay [4]; 29.4% in assay [5]; 9.15% in assay [6].

`CCOC(=O)C1(Cc2ccccc2)Cc2ccccc2C1=O` (stereo not given): the growth inhibition in assay [1] was 7.75%; in assay [2], 29.9%; in assay [3], 79% (active); in assay [4] it was 62.1%; in assay [5], 73.7% (active); in assay [6], 63.5%.

In the case of `CCOC(=O)C1CC(=O)N(Cc2ccccc2)C(=O)N1` (stereo not given), the growth inhibition in assay [1] is -11.1%; in assay [2], 1.8%; in assay [3], -17.6%; in assay [4], -16.9%; in assay [5], 22.1%; in assay [6] it was -3.5%.

With `Cc1ccc(S(=O)(=O)NNC(=O)Nc2cccc(C(F)(F)F)c2)cc1`, the growth inhibition in assay [1] was 24.4%; in assay [2] it was -18%; in assay [3], 18.1%; in assay [4], -2.15%; in assay [5], -0.3%; in assay [6], 54.7%.

As for `O=[N+]([O-])c1ccc(N=Nc2c(O)c3ccccc3c3ccccc23)c([N+](=O)[O-])c1`, the growth inhibition in assay [1] was 46.6%; in assay [2] it was 10.3%; in assay [3], 27.9%; in assay [4] it was 25.9%; in assay [5], 6.1%; in assay [6], 23.2%.

Take `N#C/C(=C\c1ccc2c(c1)OCO2)C(=O)N/N=C/c1ccc2c(c1)OCO2`: the growth inhibition in assay [1] is 4.6%; in assay [2], 17.3%; in assay [3], 5.4%; in assay [4], -13.7%; in assay [5] it was -0.1%; in assay [6] it was 2.95%.

As for `O=C1c2cccc3cc([N+](=O)[O-])cc(c23)C(=O)N1C(Cc1ccccc1)c1ccccc1` (stereo not given), the growth inhibition in assay [1] was 4.1%; in assay [2], -6.05%; in assay [3], 16.4%; in assay [4], 15.1%; in assay [5], 10.6%; in assay [6] it was 19.1%.

Consider `O=C1COc2cccnc2N1`, for which the growth inhibition was 12.7% in assay [1]; -2.05% in assay [2]; 19.5% in assay [3]; 2.2% in assay [4]; 14.7% in assay [5]; 14.7% in assay [6].

For the molecule `COC(=O)CC(=O)C=P(c1ccccc1)(c1ccccc1)c1ccccc1`, the growth inhibition in assay [1] was -3.2%; in assay [2], -4.15%; in assay [3] it was -3.15%; in assay [4], 6.3%; in assay [5] it was -17.5%; in assay [6] it was -2.15%.

For `CCOC(=O)C1=C(C(=O)c2ccc(OC)cc2)C(c2ccc(OC)c(OC)c2)C(C(=O)c2ccc(OC)cc2)=C(C(=O)OCC)N1`, the growth inhibition in assay [1] is -44.4%; in assay [2], -20%; in assay [3], -32.2%; in assay [4] it was -24.6%; in assay [5], -23%; in assay [6] it was -18.8%.

Consider `CCCCCCCC#CC1(CCCC)Sc2ccccc2N1C` (stereo not given), for which the growth inhibition in assay [1] is 15.3%; in assay [2] it was 6.15%; in assay [3], 0.75%; in assay [4] it was 8.05%; in assay [5] it was 6.35%; in assay [6], 19.8%.

On to `ClC(Cl)(Cl)CC(Br)c1ccccc1` (stereo not given), for which the growth inhibition in assay [1] is -1.55%; in assay [2], -8.8%; in assay [3], 7.55%; in assay [4], -22.9%; in assay [5], -6.9%; in assay [6], 2.25%.

For the molecule `NNC(=O)c1csnn1`, the growth inhibition in assay [1] was -24.6%; in assay [2] it was -22.6%; in assay [3], -24.5%; in assay [4], -25.4%; in assay [5] it was -23.6%; in assay [6], -7%.

In the case of `CCCCNc1nc(Cl)nc(C(F)(F)F)c1N`, the growth inhibition in assay [1] is 7.35%; in assay [2], 2.45%; in assay [3], 6.55%; in assay [4] it was -29.8%; in assay [5], 1.4%; in assay [6], 1.35%.

`Nc1cc2c(cc1Br)-c1ccc(Cl)cc1C2=O`: the growth inhibition in assay [1] was 1.2%; in assay [2] it was 5%; in assay [3], 7.3%; in assay [4], -54.4%; in assay [5] it was 0%; in assay [6], -0.5%.

As to `CC(C)(C)C1CCCC(=O)C1` (stereo not given), the growth inhibition in assay [1] was 8.3%; in assay [2] it was -5.15%; in assay [3], 3.5%; in assay [4], 10.3%; in assay [5], 6.85%; in assay [6] it was 3.15%.

On to `COc1cc2cc(C)c(C)cc2cc1OC`, for which the growth inhibition in assay [1] is -5.8%; in assay [2], 13.7%; in assay [3], -4%; in assay [4] it was -22.9%; in assay [5], -21.9%; in assay [6] it was 5.65%.

`Cc1ccc(-c2nc3ccccc3cc2N)cc1`: the growth inhibition in assay [1] was 5.85%; in assay [2], 7.65%; in assay [3] it was -0.45%; in assay [4], -14%; in assay [5] it was 3.15%; in assay [6], -4.4%.

Take `Cc1cccc(NC(=O)c2c(Br)c(Br)c(Br)c(Br)c2C(=O)O)c1C`: the growth inhibition in assay [1] is 26.9%; in assay [2], -18%; in assay [3], 12.7%; in assay [4], 2.85%; in assay [5], 5.4%; in assay [6], -4.3%.

Take `CN1CCN(CCCBr)CC1`: the growth inhibition was -8.85% in assay [1]; -5.3% in assay [2]; -24.9% in assay [3]; -31.8% in assay [4]; -31.9% in assay [5]; -4.3% in assay [6].

On to `OC1(c2ccc(F)cc2)CCNCC1`, for which the growth inhibition in assay [1] was 21.5%; in assay [2] it was -7.55%; in assay [3] it was 33.9%; in assay [4] it was 20.4%; in assay [5], 19%; in assay [6] it was 7.2%.

On to `CCOC(OCC)C(=O)NC(C)c1ccc(O)c(OC)c1` (stereo not given), for which the growth inhibition in assay [1] was -20.8%; in assay [2] it was 7.95%; in assay [3], 0.2%; in assay [4], -12.2%; in assay [5], -7.4%; in assay [6], 3.2%.

With `Cc1ccc2c(c1)OC(=O)CC2`, the growth inhibition in assay [1] is 10.3%; in assay [2], -9.65%; in assay [3], -3.25%; in assay [4], -18.8%; in assay [5] it was -4.1%; in assay [6], -4.3%.

Regarding `CN1CCC(C(O)c2ccccc2)CC1` (stereo not given), the growth inhibition was 3.95% in assay [1]; -3.8% in assay [2]; -6.15% in assay [3]; -24.4% in assay [4]; 3.95% in assay [5]; 5.5% in assay [6].

With `CC(=O)OC1OC(COC(=O)c2ccccc2)C(OC(=O)c2ccccc2)C1OC(=O)c1ccccc1` (stereo not given), the growth inhibition in assay [1] is -60.6%; in assay [2], -12.8%; in assay [3], -13.2%; in assay [4], -33.9%; in assay [5], -0.65%; in assay [6], 2.95%.

As to `COc1ccc(/C=C\c2cccc(Cl)c2)cc1`, the growth inhibition is 21.6% in assay [1]; -25.1% in assay [2]; 3.3% in assay [3]; -8.95% in assay [4]; -13.3% in assay [5]; 6.4% in assay [6].

Take `CC1C(O)C(c2ccccc2)(c2ccccc2)C(C)CN1C` (stereo not given): the growth inhibition was -5.65% in assay [1]; -4.95% in assay [2]; 4.15% in assay [3]; 4.65% in assay [4]; -2.6% in assay [5]; 3.45% in assay [6].

Consider `Nc1cccc2c1C(=O)c1cccc(Nc3ccc4c(c3)C(=O)c3ccccc3C4=O)c1C2=O`, for which the growth inhibition is -2.95% in assay [1]; -2.7% in assay [2]; 5.55% in assay [3]; 47.9% in assay [4]; -14.2% in assay [5]; 32.9% in assay [6].

Consider `O.O.O=c1cc(Cl)[nH]c(=O)[nH]1.[NH2-].[NH2-].[Pt+4]`, for which the growth inhibition in assay [1] is -21.9%; in assay [2], -18.1%; in assay [3], -2.4%; in assay [4] it was -47.6%; in assay [5] it was 2.65%; in assay [6], 35.7%.

`CC(C)(C)c1ccc(/C=N/NC(=O)c2cccnc2)cc1`: the growth inhibition in assay [1] is 0.55%; in assay [2] it was 8.45%; in assay [3] it was 4.15%; in assay [4], 14.3%; in assay [5], 11.3%; in assay [6] it was 9.45%.
